Measurements from PubChem BioAssay (NCATS).
Results filed as inconclusive are left out. Where a call stands in place of a potency, no number is given. Unmarked numbers belong to inactive results. Active and inactive are the calls of the source. The call rests on the fitted dose curve; in most records, active means well fitted curve in the direction sought with a large enough effect; inconclusive means small, poorly fitted or top-dose-only effect, or another doubt; inactive means no such curve, though single readings can be large; an effect the other way counts as inactive or inconclusive.

Legend:
[1] = molecular target: Aldehyde dehydrogenase, mitochondrial (Homo sapiens) (UniProt P05091); assay: qHTS for Inhibitors of the Aldehyde Dehydrogenase Family (ALDH2) Primary screen (AID 2061308); conditions: ALDH2 enzyme inhibition qHTS, 1536-well; series mostly up to 56 µM; further: nearly all actives have a fitted effect of over 55% in size
[2] = molecular target: Retinaldehyde dehydrogenase 3 (Homo sapiens) (UniProt P47895); assay: qHTS for Inhibitors of the Aldehyde Dehydrogenase Family (ALDH1A3) Primary screen (AID 2061315); conditions: ALDH inhibition qHTS; series mostly up to 56 µM

| SMILES | Potency [1] | Potency [2] | activity change, negative = inhibition [1] | activity change, negative = inhibition [2] |
| --- | --- | --- | --- | --- |
| Cc1ccc(NC(=O)c2cnn3c(C)cc(C)nc23)cc1 | inactive | inactive |  |  |
| O=C(OCC#CCSc1nnc(-c2ccc3ccccc3c2)o1)c1ccc(F)cc1 | inactive | inactive |  |  |
| Cc1cc(NC(=O)Nc2nnc(C3CCCCC3)s2)ccc1Br | inactive | inactive |  |  |
| CCCn1c(-c2ccc(F)cc2)nc2c(NCCN3CCOCC3)nc(C)nc21 | inactive | inactive |  |  |
| CN(C)c1cccc(-c2ncc(F)c(N3CCC(C(N)=O)CC3)n2)c1 | inactive | inactive |  |  |
| COc1cnc(-c2ccc(Cn3c(CC(C)(C)C(=O)O)c(SC(C)(C)C)c4cc(OC[C@@H]5Cc6ccccc6N5C(C)=O)ccc43)cc2)nc1 | inactive | inactive |  |  |
| Oc1cc(-c2ccc(N3CCCCC3)nc2)cc2cccnc12 | inactive | inactive |  |  |
| O=C(O)c1ccc(S(=O)(=O)N[C@H](Cc2c[nH]c3ccccc23)C(=O)O)cc1 | inactive | inactive |  |  |
| Cc1ccc(NC(=O)CN2C(=O)N/C(=C\c3cccn3-c3cccc(C(=O)O)c3)C2=O)cc1 | inactive | inactive |  |  |
| O=S(=O)(NCC1CN(S(=O)(=O)c2ccc3c(c2)OCCO3)C1)c1c(F)cccc1F | inactive | inactive |  |  |
| CCOC(=O)c1ccc(-c2ccc3ncnc(NCCc4cnc[nH]4)c3c2)o1 | inactive | inactive |  |  |
| Oc1cccc2cc(N3CCCC3)cnc12 | inactive | inactive |  |  |
| C#C[C@]1(O)CC[C@H]2[C@@H]3CCC4=C/C(=N/O)CC[C@@H]4[C@H]3CC[C@@]21CC | inactive | inactive |  |  |
| CO/N=C(/C(=O)N[C@@H]1C(=O)N2C(C(=O)O)=C(Cn3nnc(C)n3)CS[C@H]12)c1csc(N)n1 | inactive | inactive |  |  |
| CCSC1=NS(=O)(=O)c2ccccc21 | inactive | inactive |  |  |
| Cc1ccc(-c2ccnn(CC(=O)N(C)C(C)c3ccco3)c2=O)cc1 (centres undefined) | inactive | inactive |  |  |
| CCCC1CCN(C(=O)CC(c2ccc3c(c2)OCO3)c2c(O)cc(OC)cc2OC)C1 (centres undefined) | inactive | inactive |  |  |
| Cc1cc(C)nc(NC(=S)N2CCN(c3cnccn3)CC2)c1 | inactive | inactive |  |  |
| O=C(N/C=C/c1ccccc1)c1cccc([S+](=O)([O-])Nc2ccccc2F)c1 | inactive | inactive |  |  |

| SMILES | Potency [1] | Potency [2] | activity change, negative = inhibition [1] | activity change, negative = inhibition [2] |
| --- | --- | --- | --- | --- |
| COc1cccc(CNc2ccc(S(=O)(=O)Nc3nc4ccccc4o3)cc2)c1O | inactive | inactive |  |  |
| C(#Cc1cccs1)c1cccnc1 | inactive | inactive |  |  |
| Cc1cc(C)nc(NC(=S)N2CCN(c3cccc(OC(F)F)c3)CC2)c1 | inactive | inactive |  |  |
| Cc1ccc(NS(=O)(=O)c2cc3c(cc2N(C)C)NC(=O)CC3)cc1C | inactive | inactive |  |  |
| CCCCC(O)C(=O)Nc1cc(C(F)(F)F)ccc1Cl (centres undefined) | inactive | inactive |  |  |
| c1csc(CNc2ncnc3ccc(-c4ccc5c(c4)OCCO5)cc23)c1 | inactive | inactive |  |  |
| Cc1ccc(-c2ccc(=O)n(CC(=O)NCCC3CC3)n2)cc1 | inactive | inactive |  |  |
| Cc1ccc(=O)n(CC(=O)NCCc2ccccc2)n1 | inactive | inactive |  |  |
| CN1CCN(c2cccc(Nc3nn4c(=O)c5ccccc5nc4s3)c2)CC1 | inactive | inactive |  |  |
| Cc1ccc(N2CCC(CNc3nc(-c4ccccc4C(C)C)ncc3C)CC2)cn1 | inactive | inactive |  |  |
| COc1cccc(CNc2ccc(S(=O)(=O)Nc3ccc(N4CCNCC4)cc3)cc2)c1O | inactive | inactive |  |  |
| CC1(C)CC[C@]2(C(=O)O)CC[C@]3(C)C(=CCC4[C@@]5(C)CC[C@H](O[C@@H]6O[C@H](C(=O)O)[C@@H](O)[C@H](O[C@@H]7O[C@H](CO)[C@H](O)[C@H](O)[C@H]7O)[C@H]6O[C@@H]6O[C@H](CO)[C@@H](O)[C@H](O)[C@H]6O)C(C)(C)C5CC[C@]43C)[C@@H]2C1 (some centres undefined) |  |  | -3.97% [at 11.2 µM] | 11.9% [at 11.2 µM] |
| Cn1c2cc(S(C)(=O)=O)sc2c2cnn(Cc3ccccc3F)c(=O)c21 | inactive | inactive |  |  |
| Cn1nnnc1Sc1ncnc2n[nH]c(-c3cccc(S(C)(=O)=O)c3)c12 | inactive | inactive |  |  |
| CS(=O)(=O)/C=C/c1nc(Nc2cc(F)cc(F)c2)c2ncn(CC(F)F)c2n1 | inactive | inactive |  |  |
| Cc1ccc2oc(NC3=NC(c4[nH]ncc4Cl)C4=C(CCCC4=O)N3)nc2c1 (centres undefined) | inactive | inactive |  |  |
| CCCn1c(-c2ccc(F)cc2)nc2c(N3CCCN(Cc4ccccc4)CC3)nc(C)nc21 | inactive | inactive |  |  |
| O=S(=O)(Nc1nc(CN2CCOCC2)nc2sc3c(c12)CCCC3)c1ccc2ccccc2c1 | inactive | inactive |  |  |
